In all, about 81,000 sequences were measured (“one-hybrid fitness for binding NBS DNA”: median about -0.1, highest 2% from about 0.36 on). The sample holds the highest values, similar sequences and a random draw of the others, so the mix is not that of the screen.
B1: Caulobacter ParB omega fusion; a variant is named by its letters at X, in order, B8GW30 (parent)
chain: MESVVVGEPGMSEGRRGLGRGLSALLGEVDAAPAQAPGEQLGGSREAPIEILQRNPDQPRRTFREEDLEDLSNSIREKGVLQPILVRPSPDTAGEYQIVAGERAWRAAQRAGLKTVPIMVRELDDLAVLEIGIIENVQRADLNVLEEALSYKVLMEKFERTQENIAQTIGKSXSHVANXMRLLXLPDEVQSYLVSGELTAXHARAIAAAADPVALAKQIIEGGLSVRETEALARKAPNLSAGKSKGGRPPRVKDTDTQALESDLSSVLGLDVSIDHRGSTGTLTITYATLEQLDDLCNRLTRGI

Variants of: B1
Assay: one-hybrid fitness for binding NBS DNA (the Noc-binding site; scaled: cognate 1, non-cognate 0); higher = stronger binding
Details: with NBS DNA site
Summary of the method: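 Fitness is the rescaled log change in variant-to-wild-type read ratio, measured by Illumina sequencing of plasmids before and after bacterial one-hybrid selection. The scale puts cognate at 1 and non-cognate at 0. Selection of Caulobacter ParB libraries, four specificity codons randomised, took place in E. coli USO with a HIS3 reporter, site 19 bp from the promoter, over 48 hours at 37°C on M9-minus-histidine with 0.1 mM IPTG and 5 mM 3-AT.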

| Variant | one-hybrid fitness for binding NBS DNA |
| --- | --- |
| GNMC | ≤ 0.2 |
| FFRR | ≤ 0.2 |
| NETT | ≤ 0.2 |
| VRYR | 0.239 |
| VRVR | ≤ 0.2 |
| VRNR | 0.368 |
| VRDR | ≤ 0.2 |
| VCRR | 0.246 |
| VRKR | 0.62 |
| VRRR | 0.624 |
| VCKR | 0.228 |
| VCNR | ≤ 0.2 |
| TYNY | ≤ 0.2 |
| VWLM | ≤ 0.2 |
| RPGK | ≤ 0.2 |
| RPHR | ≤ 0.2 |
| RSHR | 0.476 |
| RCHR | 0.586 |
| RSHD | ≤ 0.2 |
| RFHR | 0.305 |
| RSHN | ≤ 0.2 |
| LSID | ≤ 0.2 |
| YTWT | ≤ 0.2 |
| SVNS | ≤ 0.2 |
| PHLC | ≤ 0.2 |

| Variant | one-hybrid fitness for binding NBS DNA |
| --- | --- |
| NPYT | ≤ 0.2 |
| QSQR | 0.535 |
| QTQR | 0.757 |
| QAQN | ≤ 0.2 |
| QSQH | 0.246 |
| QIQD | ≤ 0.2 |
| QAQR | 0.506 |
| QIQR | 0.39 |
| QIQN | ≤ 0.2 |
| QTQD | ≤ 0.2 |
| QTQH | 0.346 |
| QAQP | ≤ 0.2 |
| QSQN | ≤ 0.2 |
| SVRD | ≤ 0.2 |
| NSML | ≤ 0.2 |
| LLKM | ≤ 0.2 |
| MPSK | ≤ 0.2 |
| KHMV | ≤ 0.2 |
| QCQR | 0.612 |
| QHQD | ≤ 0.2 |
| QKQG | ≤ 0.2 |
| QKQN | ≤ 0.2 |
| QDQR | ≤ 0.2 |
| QGQR | ≤ 0.2 |
| QHQR | 0.523 |

| Variant | one-hybrid fitness for binding NBS DNA |
| --- | --- |
| QKQR | 0.67 |
| QPQR | ≤ 0.2 |
| YKRT | ≤ 0.2 |
| SATK | ≤ 0.2 |
| TSAP | ≤ 0.2 |
| DITY | ≤ 0.2 |
| QYQP | ≤ 0.2 |
| QYQY | ≤ 0.2 |
| QYQM | ≤ 0.2 |
| QYQG | ≤ 0.2 |
| QYQT | 0.446 |
| QYQS | 0.373 |
| QHTQ | ≤ 0.2 |
| IKPC | ≤ 0.2 |
| QEEP | ≤ 0.2 |
| QTAE | ≤ 0.2 |
| AHII | ≤ 0.2 |
| QTLG | ≤ 0.2 |
| QRKC | 0.507 |
| QKIC | ≤ 0.2 |
| QMKC | 0.383 |
| QMVC | ≤ 0.2 |
| QKVC | ≤ 0.2 |
| QLKC | 0.304 |
| QSVC | ≤ 0.2 |

| Variant | one-hybrid fitness for binding NBS DNA |
| --- | --- |
| QMNC | ≤ 0.2 |
| QRIC | 0.303 |
| QKKC | 0.385 |
| QRVC | 0.314 |
| QSKC | 0.367 |
| HLMG | ≤ 0.2 |
| TSYM | ≤ 0.2 |
| HDED | ≤ 0.2 |
| PFKY | ≤ 0.2 |
| LLIF | ≤ 0.2 |
| QCLE | ≤ 0.2 |
| HMAT | ≤ 0.2 |
| CQKM | ≤ 0.2 |
| RIAG | ≤ 0.2 |
| QPKC | ≤ 0.2 |
| QTVC | ≤ 0.2 |
| QTKC | 0.53 |
| QCKC | 0.452 |
| QTPC | ≤ 0.2 |
| QHVC | ≤ 0.2 |
| QHKC | 0.367 |
| QAKC | 0.349 |
| QHYC | ≤ 0.2 |
| KAAT | ≤ 0.2 |
| GLAF | ≤ 0.2 |

| Variant | one-hybrid fitness for binding NBS DNA |
| --- | --- |
| PDTG | ≤ 0.2 |
| GSLV | ≤ 0.2 |
| QKYT | 0.511 |
| QKCY | ≤ 0.2 |
| QKWT | 0.454 |
| QKCC | ≤ 0.2 |
| QKIT | 0.363 |
| QKPT | 0.306 |
| QKHC | ≤ 0.2 |
| QKCT | 0.475 |
| QKWG | ≤ 0.2 |
| QAWT | 0.297 |
| QKHM | ≤ 0.2 |
| QKHT | 0.549 |
| SRNN | ≤ 0.2 |
| GDKC | ≤ 0.2 |
| RTGY | ≤ 0.2 |
| ARHT | ≤ 0.2 |
| RTFI | ≤ 0.2 |
| IIAL | ≤ 0.2 |
| HVSG | ≤ 0.2 |
| PVMQ | ≤ 0.2 |
| YSMW | ≤ 0.2 |
| LTAH | ≤ 0.2 |
| AHPT | ≤ 0.2 |

| Variant | one-hybrid fitness for binding NBS DNA |
| --- | --- |
| QKSM | ≤ 0.2 |
| QKGT | 0.566 |
| QKGM | ≤ 0.2 |
| QKSG | ≤ 0.2 |
| DKRT | ≤ 0.2 |
| QKLT | 0.464 |
| QKLY | ≤ 0.2 |
| QKRT | 0.757 |
| NKRT | ≤ 0.2 |
| QKGG | ≤ 0.2 |
| QKST | 0.526 |
| TSRY | ≤ 0.2 |
| RQHL | ≤ 0.2 |
| HCVL | ≤ 0.2 |
| SCSP | ≤ 0.2 |
| SVIR | ≤ 0.2 |
| DSRA | ≤ 0.2 |
| DIFG | ≤ 0.2 |
| WLHF | ≤ 0.2 |
| EQLL | ≤ 0.2 |
| LLDV | ≤ 0.2 |
| GYFR | ≤ 0.2 |
| QKNT | 0.639 |
| QKDT | 0.401 |
| QKND | ≤ 0.2 |

| Variant | one-hybrid fitness for binding NBS DNA |
| --- | --- |
| QKNN | 0.203 |
| GYDR | ≤ 0.2 |
| FATT | ≤ 0.2 |
| GEDG | ≤ 0.2 |
| RHGT | 0.344 |
| RCGT | 0.462 |
| RSGT | 0.425 |
| RAGT | 0.443 |
| RIGT | 0.403 |
| RAGG | ≤ 0.2 |
| RIGQ | ≤ 0.2 |
| RFGT | ≤ 0.2 |
| RNGT | ≤ 0.2 |
| RAGF | ≤ 0.2 |
| RPGT | ≤ 0.2 |
| CETT | ≤ 0.2 |
| LWGM | ≤ 0.2 |
| HAAD | ≤ 0.2 |
| HAFN | ≤ 0.2 |
| VLQG | ≤ 0.2 |
| QGVT | ≤ 0.2 |
| QCVT | 0.428 |
| QKKT | 0.774 |
| QPVT | 0.269 |
| QKVT | 0.44 |

| Variant | one-hybrid fitness for binding NBS DNA |
| --- | --- |
| QKVG | ≤ 0.2 |
| DKKT | ≤ 0.2 |
| CKVS | ≤ 0.2 |
| ENAK | ≤ 0.2 |
| LWKN | ≤ 0.2 |
| VVCT | ≤ 0.2 |
| GSCC | ≤ 0.2 |
| HRFR | ≤ 0.2 |
| RRDS | 0.58 |
| RRNC | 0.343 |
| RRNF | 0.281 |
| RRDP | ≤ 0.2 |
| RRNS | 0.678 |
| RRDD | ≤ 0.2 |
| ADSL | ≤ 0.2 |
| MLMV | ≤ 0.2 |
| CATV | ≤ 0.2 |
| SVNP | ≤ 0.2 |
| VMPY | ≤ 0.2 |
| MHHD | ≤ 0.2 |
| QCLH | ≤ 0.2 |
| QRLH | 0.453 |
| QRLS | 0.603 |
| QRLP | ≤ 0.2 |
| QRLD | ≤ 0.2 |

| Variant | one-hybrid fitness for binding NBS DNA |
| --- | --- |
| QRLN | 0.308 |
| LGRE | ≤ 0.2 |
| ACPI | ≤ 0.2 |
| REGM | ≤ 0.2 |
| TASA | ≤ 0.2 |
| RQSH | ≤ 0.2 |
| RQRR | 0.717 |
| RQSR | 0.474 |
| RQSD | ≤ 0.2 |
| RQNR | 0.559 |
| RQND | ≤ 0.2 |
| RQQS | 0.429 |
| RQWR | 0.244 |
| RQDR | ≤ 0.2 |
| RQPR | ≤ 0.2 |
| RQQP | ≤ 0.2 |
| RQQD | ≤ 0.2 |
| ARKV | ≤ 0.2 |
| NQVL | ≤ 0.2 |
| FWRE | ≤ 0.2 |
| DFAH | ≤ 0.2 |
| PFPI | ≤ 0.2 |
| KFHC | ≤ 0.2 |
| LPAH | ≤ 0.2 |
| KTKA | ≤ 0.2 |

| Variant | one-hybrid fitness for binding NBS DNA |
| --- | --- |
| EELL | ≤ 0.2 |
| PSMT | ≤ 0.2 |
| RQLR | 0.359 |
| RQHD | ≤ 0.2 |
| RQQG | ≤ 0.2 |
| RQHR | 0.476 |
| RQGP | ≤ 0.2 |
| RQGN | ≤ 0.2 |
| RQIR | ≤ 0.2 |
| RQQT | 0.441 |
| RQGS | 0.408 |
| RQQK | ≤ 0.2 |
| RQHH | ≤ 0.2 |
| RQYR | 0.368 |
| CNHR | ≤ 0.2 |
| SRDF | ≤ 0.2 |
| GICT | ≤ 0.2 |
| HHHV | ≤ 0.2 |
| ISLV | ≤ 0.2 |
| PQPQ | ≤ 0.2 |
| SHQT | ≤ 0.2 |
| RQQH | ≤ 0.2 |
| RQQR | 0.475 |
| RQKG | ≤ 0.2 |
| RQGD | ≤ 0.2 |

| Variant | one-hybrid fitness for binding NBS DNA |
| --- | --- |
| RQVR | 0.258 |
| RQAP | ≤ 0.2 |
| RQKR | 0.752 |
| RQGH | ≤ 0.2 |
| RQFR | 0.262 |
| RQQN | ≤ 0.2 |
| RQAR | 0.427 |
| RQGR | 0.447 |
| IAMG | ≤ 0.2 |
| HHPA | ≤ 0.2 |
| HPHL | ≤ 0.2 |
| TLMC | ≤ 0.2 |
| PVFR | ≤ 0.2 |
| FHGR | ≤ 0.2 |
| QHHG | ≤ 0.2 |
| RYFG | ≤ 0.2 |
| RQYS | 0.322 |
| RQRN | 0.221 |
| RQHS | 0.468 |
| RQCN | ≤ 0.2 |
| RQCS | 0.278 |
| RQRS | 0.6 |
| RQCR | 0.394 |
| RQHN | ≤ 0.2 |
| RQHP | ≤ 0.2 |

| Variant | one-hybrid fitness for binding NBS DNA |
| --- | --- |
| TYVN | ≤ 0.2 |
| IGSF | ≤ 0.2 |
| FTRC | ≤ 0.2 |
| PRTW | ≤ 0.2 |
| QTHY | 0.384 |
| QTHF | ≤ 0.2 |
| QTHS | 0.585 |
| QTHD | ≤ 0.2 |
| QTHH | 0.44 |
| QTHN | 0.297 |
| QTHP | ≤ 0.2 |
| QSHY | 0.201 |
| YMSF | ≤ 0.2 |
| HSWC | ≤ 0.2 |
| ATGK | ≤ 0.2 |
| YNLW | ≤ 0.2 |
| DVCT | ≤ 0.2 |
| DEDT | ≤ 0.2 |
| PSQV | ≤ 0.2 |
| DYHC | ≤ 0.2 |
| RKWK | ≤ 0.2 |
| AQNL | ≤ 0.2 |
| RRHH | 0.525 |
| RRHP | ≤ 0.2 |
| RRHK | 0.267 |

| Variant | one-hybrid fitness for binding NBS DNA |
| --- | --- |
| RRHD | ≤ 0.2 |
| RRHN | 0.331 |
| RRHS | 0.681 |
| VSMF | ≤ 0.2 |
| PDIW | ≤ 0.2 |
| QITA | ≤ 0.2 |
| QCMA | 0.303 |
| QACA | ≤ 0.2 |
| QSMA | ≤ 0.2 |
| QSWA | ≤ 0.2 |
| QHCA | ≤ 0.2 |
| QSTA | 0.219 |
| QRCA | 0.609 |
| QRTA | 0.6 |
| QIWA | ≤ 0.2 |
| QRMA | 0.549 |
| QRWA | 0.432 |

— a collection of fitness landscapes (doi:10.1016/j.celrep.2020.107928)
